# Hits are enriched below; roughly 11% of the tested compounds scored in any of these assays.
# hNpr1 antagonist: human Npr1 receptor antagonism; HEK293 hNpr1 GloSensor cGMP, ANP-stimulated luminescence; Potency, µM (series often up to 46.3 µM), for inactives: top-dose activity change, negative = inhibition, most hits filed as inhibitors; P16066; 1.6% of 76,000 active; calls by dose curve; also: nearly all actives have a fitted effect of over 60% in size
#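 HEK293 cells stably expressing human Npr1 and cGMP GloSensor pGS-40F, loaded 2 h with 2% GloSensor reagent, given compound 30 min at room temperature. Luminescence read before and 20 min after 0.1 nM hNppA.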
# NIH3T3 tox: kills NIH 3T3 cells | NIH 3T3 viability, CellTiter-Glo ATP luminescence, 48-72 h | Potency, µM (top dose mostly 96.7 µM), inactives show at the top dose activity change, negative = cytotoxicity, hits mostly inhibitors | AID 1345082 | 4.3% of 94,000 active; also: nearly all actives have a fitted effect of over 55% in size
#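 First NIH 3T3 cells are plated at 400 cells/well; next compound is pinned in; then plates incubate 48 or 72 hr at 37 °C; finally CellTiter-Glo is added and luminescence read after 10 min.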
# FLuc inh: inhibitors of firefly (Photinus pyralis) luciferase. P08659. purified P. pyralis luciferase, luminescence, biochemical. Potency, µM (top dose mostly 115 µM), usual class: inhibitors. 2.5% of 76,000 active; also: nearly all actives have a fitted effect of over 65% in size
# Target sequence (P08659 whole entry, looked up): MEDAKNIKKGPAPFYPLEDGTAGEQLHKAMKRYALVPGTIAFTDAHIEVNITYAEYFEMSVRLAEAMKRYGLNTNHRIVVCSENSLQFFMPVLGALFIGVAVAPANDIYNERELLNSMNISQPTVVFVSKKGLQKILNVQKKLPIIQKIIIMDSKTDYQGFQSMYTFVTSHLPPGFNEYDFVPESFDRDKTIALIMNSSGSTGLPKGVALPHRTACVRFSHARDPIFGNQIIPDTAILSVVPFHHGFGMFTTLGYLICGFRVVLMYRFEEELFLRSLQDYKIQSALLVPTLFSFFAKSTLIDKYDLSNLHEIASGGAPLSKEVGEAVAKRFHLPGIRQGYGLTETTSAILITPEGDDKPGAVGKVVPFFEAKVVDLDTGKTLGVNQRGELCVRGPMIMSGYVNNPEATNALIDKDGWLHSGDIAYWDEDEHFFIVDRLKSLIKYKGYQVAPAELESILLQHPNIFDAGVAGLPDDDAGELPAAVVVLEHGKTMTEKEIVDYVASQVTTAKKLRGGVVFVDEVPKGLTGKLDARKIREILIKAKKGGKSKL
#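 Inhibitors were tested against purified firefly luciferase in a biochemical, low-substrate format (both substrates at 10uM) and luminescence measured with a CCD imager.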
# HEK293 tox: kills HEK 293 cells. HEK 293 viability, ATP luminescence (CellTiter-Glo), 48-72 h. 6.6% of 94,000 active. Potency, µM (series often up to 115 µM), without a hit: at the highest dose activity change, negative = cytotoxicity, usual class: inhibitors; also: nearly all actives have a fitted effect of over 60% in size
#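 Pintool-delivered compounds were incubated with HEK 293 cells (250 cells/well) at 37 degree Celsius for 48 or 72 hr. ATP-dependent luminescence (CellTiter-Glo) then reported remaining viable cells.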
# Numbers without * were called inactive; i = inactive; ? = inconclusive; . = no result given; ! = not active in a repeat; [ ] = another dose, or the depositor's remark. Unless noted, calls follow the shape of the dose curve; as a rule, active = well fitted curve in the direction sought with a large enough effect; inconclusive = small, poorly fitted or top-dose-only effect, or another doubt; inactive = no such curve, though single readings can be large; an effect the other way counts as inactive or inconclusive. % is scaled to controls: 0 for no effect and ±100 for the full control effect; potency is read from the fitted curve at half-maximal effect.
SMILES,hNpr1 antagonist,NIH3T3 tox,FLuc inh,HEK293 tox
O=C(NCCn1ccn2nc(-c3ccc(F)cc3)cc2c1=O)c1c(F)cccc1Cl,2.1%,?,i,31.6µM*
CN(C)c1ccc(CN2CCNc3cnc(-c4ccccc4)cc3C2)cc1,-15.0%[70.6 µM],?,i,100µM*
CCOC(=O)C1(Cc2ccc(F)cc2F)CCCN(S(=O)(=O)c2c(C)noc2C)C1 (configuration not stated),5.4%,?,i,39.8µM*
COc1ccccc1C(=O)N1CCC(OCC2CC2)C1 (configuration not stated),.,-8.8%,.,i
CCCN1Cc2ccccc2NC(=O)C12CCNC2 (configuration not stated),.,i,.,i
CCC1(N2CCN(S(=O)(=O)c3ccc4c(c3)CCCC4)CC2)CCN(C(=O)C(C)C)C1 (configuration not stated),-23.5%,?,i,?
O=C(NCc1ccc(F)cc1)c1cc(-c2cccc(C(F)(F)F)c2)c2cccn2n1,.,?,.,25.1µM*
Cc1cc(-c2cc3c(ccn3C(C)C)c(C(=O)NCc3c(C)cc(C)[nH]c3=O)n2)ccn1,-7.8%[70.6 µM],44.7µM*,i,44.7µM*
Cc1ccc(N2C(=S)N[C@H]3[C@@H](O)[C@H](O)C[C@@H](C(=O)N4CCCCC4)[C@H]32)cc1,3.2%[70.6 µM],i,15.8µM*,i
COc1ccc(CN2CC3(CCN(C(=O)Nc4ccc5c(c4)OCCO5)CC3)C2=O)cc1,-21.4%,?,?,?
CCOc1ccccc1C(=O)N1CC(=O)N(CCOc2ccccc2)CC(O)C1 (configuration not stated),.,-18.2%,.,?
CC(C)CN1C(=O)c2cccn2CC1CNC(=O)c1nn(C)c2ccccc12 (configuration not stated),.,-21.2%,.,?
S=C(Nc1ccccc1)N[C@H]1CO[C@H]2[C@@H]1OC[C@H]2OCc1ccccc1,-19.1%[70.6 µM],-18.9%[138 µM],i,?
CC(C)c1cc(C(=O)NCC2OCCc3ccccc32)nc2ncnn12 (configuration not stated),-6.3%,-19.5%,i,-19.6%
CCOCC(=O)N1CCC2(CC1)CN(C(C)C)C2c1ccccc1 (configuration not stated),.,-16.3%,.,-13.4%
Cc1nn2c(c1-c1cccc3cn[nH]c13)N(C(=O)c1cccc(Cl)c1)CCC2,-1.2%[70.6 µM],?,i,50.1µM*
O=C(NC1CCCCCC1)C1CCc2nnc(CN[S+](=O)([O-])c3ccccc3Cl)n21 (configuration not stated),.,-24.1%,.,-5.9%
CCCn1cnc2c1CN(S(=O)(=O)c1cccc3c(N(C)C)cccc13)[C@H](C(=O)OC)C2,4.2%,?,i,?
O=C(C1CCCN(Cc2cccc(-c3cccs3)c2)C1)N1CCCC1 (configuration not stated),.,?,.,70.8µM*
CN(Cc1ccccc1)C(=O)C1CCCN(Cc2cccc(-c3ccsc3)c2)C1 (configuration not stated),.,?,.,39.8µM*
C#CCNC(=O)c1nc(-c2ccc(Cl)nc2)c2ccccn12,.,?,.,50.1µM*
CC(C)C(=O)N1[C@@H]2CC[C@H]1CC(NC(=O)c1ccc(F)cc1)C2 (some centres not stated),.,-8.6%,.,i
COc1ccc(OC)c(S(=O)(=O)N2CCCCCCNC(=O)CC2)c1,3.2%,-11.5%,i,-7.4%
CNC(=O)c1cc(C2CC2)nc2c1c(C1CCCN(C(=O)N(C)C)C1)nn2C (configuration not stated),.,-21.7%,.,-15.0%
Cn1ncc2c(C(=O)C3CCN(Cc4ccccc4)CC3)cc(-c3ccccc3C(F)(F)F)nc21,.,31.6µM*,.,20µM*
SMILES,hNpr1 antagonist,NIH3T3 tox,FLuc inh,HEK293 tox
O=c1c2c(n(Cc3cccnc3)n1-c1ccccc1)CN(CC1CCOC1)CC2 (configuration not stated),1.5%[70.6 µM],?,i,1.8%[172 µM]
Cc1cc(C)cc(OCC(=O)c2ccc3c(c2)N(CC(=O)N(C)Cc2ccccc2)C(=O)CO3)c1,-2.9%,?,i,31.6µM*
COc1ccc(CNC(=O)Cn2c(-c3cccc(Cl)c3)nc(C)c(CCO)c2=O)cc1OC,-15.0%,?,i,?
COCc1nc2nc(-c3ccccc3)c(-c3ccc(OC)nc3)cc2n1C,-9.7%[70.6 µM],-27.0%[138 µM],i,?
CCCN1CCC(N2CCC3(CC2)CC2C(=O)N(CC)C(=O)N2C3)CC1 (configuration not stated),.,2.5%,.,-4.8%
O=C1CN(C(=O)c2cccc(C(F)(F)F)c2)CC(O)CN1Cc1ccc(Cl)cc1 (configuration not stated),.,-23.4%,.,?
COc1cccc(CCNC(=O)c2c(C)noc2-c2cc(OC)cc(OC)c2)c1,-15.0%,?,i,?
CN1C[C@H](NCc2cccc(Cl)c2)CCC[C@@H](C(=O)NCc2cc(F)cc(F)c2)CC1=O,5.4%,?,i,44.7µM*
COc1ccccc1C(=O)N1CCC(N2C(=O)c3c(c(C)nn3-c3ccccc3)C2C2CC2)C1 (configuration not stated),.,?,.,39.8µM*
Cn1cc(CN2CCNc3cnc(-c4ccccc4)cc3C2)cn1,-0.5%[70.6 µM],31.6µM*,i,?
O=C1NC(=NC2CCCC2)C2(CCCN(CC3CCCCC3)C2)N1c1cccnc1 (configuration not stated),.,7.08µM*,.,?
Cc1ccccc1C(=O)N1CCC(C(=O)N2CCC(N3CCOCC3=O)CC2)CC1,.,4.1%,.,3.3%
N#Cc1cccc(CN2CCCC(c3nc4ccc(F)cc4c(=O)[nH]3)C2)c1 (configuration not stated),-5.9%,?,i,44.7µM*!
COC(=O)[C@H](Cc1ccccc1)NC1CCN(c2cccc(NC(=O)CC3CCCC3)c2)CC1,?,?,i,39.8µM*
CCCC(=O)Nc1cccc(C(=O)NCCN2N=C(c3ccccc3)CCC2=O)c1,-9.3%,-17.4%,i,?
O=C1NCc2ccccc2CC12CCN(Cc1ccccc1F)C2 (configuration not stated),.,-26.0%,.,?
Cc1noc(C)c1S(=O)(=O)N1CCCC(CCc2ccc(F)c(F)c2)C1 (configuration not stated),-15.5%,?,i,44.7µM*
O=C(c1cccnc1)N1CCN(c2ccc3nnc(-c4ccccc4)n3n2)CC1,.,?,.,-5.1%
CCC1Oc2ccc(NC(=O)COC)cc2CN(Cc2cc(F)cc(F)c2)C1=O (configuration not stated),-4.8%,-17.8%,i,-21.5%
COc1ccc(C(=O)N2C[C@@H]3C[C@H](C2)c2ccc(NS(=O)(=O)c4ccccc4C#N)c(=O)n2C3)cc1,-4.5%,-13.6%,i,-2.0%
O=C(c1cc2cn(C3CC3)cc2s1)N1CCc2ccccc2C1,-1.1%,?,i,89.1µM*
COc1ncc(-c2ccc3ncn(-c4ccc(F)cc4F)c(=O)c3n2)cn1,-2.1%[70.6 µM],?,i,89.1µM*
Cc1ccc(CNC(=O)c2ccc3c(c2)CN(Cc2cncs2)CCO3)cc1,-11.4%,-9.5%,i,?
O=C(c1ccc(C2CCNC2)cc1)N(Cc1ccccc1)CC1CCC1 (configuration not stated),-3.6%,?,i,25.1µM*

# Compound activity deposited in PubChem BioAssay by National Center for Advancing Translational Sciences (NCATS).
